Source: PubChem
CHOP inhibitor – inhibitors of CHOP promoter induction, primary screen, cell-based, unfolded protein response, luciferase reporter; CHO-K1 CHOP-promoter luciferase, tunicamycin-induced, 15-18 h; inhibition, % at 10 µM; 220,000 compounds, 3.8% hits; AID 2732, 2010;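 active means compounds that reduced the stress-induced luciferase reporter signal by more than about 70% of percent inhibition, limit read from the data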;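 further: 0% = tunicamycin plus vehicle and 100% = wells without tunicamycin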
Hsp70 activator – Hsp70 transcriptional activators, primary screen, cell-based, HeLa, Hsp70 promoter luciferase, luminescence, 10 µM; activation, % at 10 µM; 200,000 compounds, 0.04% hits; HeLa Hsp70 promoter luciferase reporter; scaled: vehicle 0, proteasome-inhibitor control 100%;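 active means activation above the mean across all tested compounds plus 3 SD, cutoff set per campaign, cut at about 5.5% in these data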;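 further: 100% = MG132 at 30 µM as the positive control and 0% = DMSO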
S1P4 antag – S1P4 receptor antagonists, primary screen, cell-based; S1P4-expressing cells, antagonist mode, reporter read-out; inhibition, % at 4.98 µM; 220,000 compounds, 0.26% hits; in the data active means inhibition above about 29%;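 further: 0% = wells stimulated with agonist and 100% = vehicle wells without agonist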
Target sequence (O95977 whole entry, looked up): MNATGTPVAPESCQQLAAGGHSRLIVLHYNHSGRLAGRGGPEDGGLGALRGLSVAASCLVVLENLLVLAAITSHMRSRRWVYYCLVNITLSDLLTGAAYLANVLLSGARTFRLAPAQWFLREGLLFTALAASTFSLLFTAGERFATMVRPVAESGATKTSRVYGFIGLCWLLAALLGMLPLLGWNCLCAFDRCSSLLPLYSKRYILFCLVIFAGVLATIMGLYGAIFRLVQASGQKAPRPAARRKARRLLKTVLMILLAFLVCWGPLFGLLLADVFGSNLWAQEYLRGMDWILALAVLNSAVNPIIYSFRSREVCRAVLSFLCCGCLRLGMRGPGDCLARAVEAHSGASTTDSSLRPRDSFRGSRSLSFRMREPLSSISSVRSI
S1P4 agonist – S1P4 receptor agonists, primary screen, cell-based; Sphingosine 1-phosphate receptor 4 (Homo sapiens), O95977; S1P4-expressing cell line, agonist reporter assay; activation, % at 4.98 µM; 220,000 compounds, 0.35% hits; AID 1509, 2009; in the data active means activation above about 11%;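 further: 0% = DMSO vehicle and 100% = reference agonist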
Numbers without * were called inactive. A selection: hits, their analogues and other compounds. The true share with any hit is near 4.2%.

For COc1cccc(SCC2CSc3nc4ccccc4c(=O)n32)c1 (stereo unspecified) the results were CHOP inhibitor -6, Hsp70 activator 0, S1P4 antag -8 and S1P4 agonist 0.
Screening CCn1c(SCC(=O)Nc2nc(-c3ccc(C)cc3)cs2)nnc1-c1ccccc1O returned CHOP inhibitor 86*, Hsp70 activator 0, S1P4 antag 6 and S1P4 agonist 1.
`C=CCN1CCc2cc(O)c(O)cc2C(c2ccccc2)C1` (stereo unspecified) gave CHOP inhibitor 95*.
For Cc1c(C#N)c(NC(=O)c2cccc(Cl)c2)n(Cc2ccccc2)c1C the results were CHOP inhibitor 27, Hsp70 activator 0, S1P4 antag -1 and S1P4 agonist -1.
For C=CCOc1nc2c(c(=O)n(C)c(=O)n2C)n1Cc1c(Cl)cccc1Cl the results were CHOP inhibitor 86*, Hsp70 activator 0, S1P4 antag 6 and S1P4 agonist -1.
For O=C(Nc1cccc(Cl)c1)Nc1nnc(-c2ccncc2)s1 the results were CHOP inhibitor 92*, Hsp70 activator 0, S1P4 antag 1 and S1P4 agonist -2.
Cc1ccc(Nc2nnc(SCC(=O)Nc3ncc(C(F)(F)F)cc3Cl)s2)cc1 was read as CHOP inhibitor 74*, Hsp70 activator 0, S1P4 antag -13 and S1P4 agonist 0.
Screening N#C/C(=C\Nc1ccc(Cl)cn1)S(=O)(=O)c1ccccc1 returned CHOP inhibitor 2, S1P4 antag -3 and S1P4 agonist 2.
Screening Fc1cc(F)cc(NC(=S)N2CCC(c3ccccc3)C2)c1 (stereo unspecified) returned CHOP inhibitor -9, Hsp70 activator 0, S1P4 antag 5 and S1P4 agonist 0.
For CNc1sc(C(=O)c2ccc(F)cc2)c(N)c1-c1nc2ccccc2s1 the results were CHOP inhibitor 84*, Hsp70 activator 0, S1P4 antag 14 and S1P4 agonist 1.
Screening CCCCn1c(/N=C/c2ccc(N(C)C)cc2)nc2ccccc21 returned CHOP inhibitor 22, Hsp70 activator 0, S1P4 antag -14 and S1P4 agonist 1.
Screening Cc1ccc(S(=O)(=O)Cc2nc3ccccc3c(=O)[nH]2)cc1 returned CHOP inhibitor 15, Hsp70 activator 0, S1P4 antag -20 and S1P4 agonist 3.
For O=c1ccc2cc(S(=O)(=O)N3CCN(c4cc(Cl)ccc4Cl)CC3)ccc2o1 the results were CHOP inhibitor 70*, Hsp70 activator 0, S1P4 antag 1 and S1P4 agonist 1.
For Cc1cc(C)n(-c2nc3c(c(=O)[nH]c(=O)n3C)n2CC(O)COc2ccccc2)n1 (stereo unspecified) the results were CHOP inhibitor 33, Hsp70 activator 0, S1P4 antag -9 and S1P4 agonist 1.
O=C(Cc1cccs1)NC1CCCC1 was read as CHOP inhibitor 25, Hsp70 activator 0, S1P4 antag -6 and S1P4 agonist -1.
For OCC1(CCCc2ccccc2)CCN(Cc2cc(F)ccc2F)CC1 the results were CHOP inhibitor 2, Hsp70 activator 0, S1P4 antag -13 and S1P4 agonist 2.
COc1cc(-c2nnc(SCC(=O)N(Cc3ccccc3)C(C)(C)C)o2)cc(OC)c1OC was read as CHOP inhibitor 50, Hsp70 activator -1, S1P4 antag 0 and S1P4 agonist -3.
O=c1c2ccccc2c(C=Nc2ccc(O)cc2)c(O)n1Cc1ccccc1 was read as CHOP inhibitor 93*, S1P4 antag -5 and S1P4 agonist -1.
`O=C(CN(Cc1cccs1)C(=O)CNS(=O)(=O)c1ccc(Cl)cc1)NCC1CCCO1` (stereo unspecified) gave CHOP inhibitor 6, Hsp70 activator 0, S1P4 antag 3 and S1P4 agonist 4.
COc1ccc(C2CC(c3ccccc3)=NN2c2ccc(N)cc2)cc1 (stereo unspecified) was read as CHOP inhibitor 91*, Hsp70 activator 0, S1P4 antag 7 and S1P4 agonist 0.
S=C(NCCC(c1ccccc1)c1ccccc1)Nc1cccc(Cl)c1 was read as CHOP inhibitor 94*, Hsp70 activator 0, S1P4 antag 8 and S1P4 agonist 0.
N#CC(C(=O)Nc1ccc(Cl)cc1)=C1Nc2ccccc2N1 was read as CHOP inhibitor 90*, Hsp70 activator 0, S1P4 antag -15 and S1P4 agonist 3.
For S=c1[nH]nc(-c2cccs2)n1/N=C/c1cn(-c2ccccc2)nc1-c1cccs1 the results were CHOP inhibitor 79*, S1P4 antag 5 and S1P4 agonist 1.
For O=C(CSCCc1ccccn1)Nc1ccc(Br)cn1 the results were CHOP inhibitor 24, Hsp70 activator 0, S1P4 antag -7 and S1P4 agonist -1.
`Cc1ccc(Cn2c(=O)n(CCC(=O)NCc3ccc4c(c3)OCO4)c(=O)c3ccccc32)cc1` gave CHOP inhibitor 95*, Hsp70 activator 0, S1P4 antag 5 and S1P4 agonist 1.
Screening CC(C)NC(=O)C1(O)c2ccccc2NC(=O)N1c1ccc(Cl)c(Cl)c1 (stereo unspecified) returned CHOP inhibitor 81*, Hsp70 activator 0, S1P4 antag -2 and S1P4 agonist 3.
For Cc1cccc(NC(=O)Cc2nnc(NC(=O)Nc3ccccc3F)s2)c1 the results were CHOP inhibitor 57, Hsp70 activator 0, S1P4 antag -12 and S1P4 agonist -1.
Screening O=[N+]([O-])c1ccc(O)c2cccnc12 returned CHOP inhibitor 4, Hsp70 activator 0, S1P4 antag -10 and S1P4 agonist 1.
Screening CCCN1C(=O)/C(=C/c2ccc(N3CCOCC3)cc2)NC1=S returned CHOP inhibitor -17, Hsp70 activator 0, S1P4 antag 11 and S1P4 agonist -1.
`CC(=O)N1N=C(c2ccc(C)cc2)OC1c1ccc(C)cc1` (stereo unspecified) gave CHOP inhibitor 75*, Hsp70 activator 0, S1P4 antag -11 and S1P4 agonist 1.
Screening CCc1sc(-c2c(C#N)c(N)nc3c2CCCCCC3)cc1[N+](=O)[O-] returned CHOP inhibitor 76*, Hsp70 activator 0, S1P4 antag -12 and S1P4 agonist 2.
COc1cccc(CSc2nnnn2-c2ccc(O)cc2)c1 was read as CHOP inhibitor 19, Hsp70 activator 0, S1P4 antag 5 and S1P4 agonist 0.
For CCCCNC(=S)N(C)/N=C/c1c(C)[nH]c2ccccc12 the results were CHOP inhibitor 72*, Hsp70 activator 0, S1P4 antag -8 and S1P4 agonist 0.
O=C1CCCC2=C1C(c1ccncc1)c1c(nc(SCc3ccccc3Cl)[nH]c1=O)N2 (stereo unspecified) was read as CHOP inhibitor 18, Hsp70 activator 0, S1P4 antag -24 and S1P4 agonist 0.
For CCC(=O)Nc1ccc(N2CCCCC2)c(C(=O)Nc2ccccc2C)c1 the results were CHOP inhibitor 72*, Hsp70 activator 0, S1P4 antag -3 and S1P4 agonist 2.
`Cc1ccccc1/C=C/c1nc2ccccc2c(=O)[nH]1` gave CHOP inhibitor 9, S1P4 antag 1 and S1P4 agonist 1.
